# RGS8-Gao reg – modulates binding of RGS8 to human Galphao; response (percent of control binding), % at 10 µM; multiplexed bead flow cytometry; actives lie on both sides; P09471; 0.34% of 220,000 active; in the data active = response below about 60% or above about 140%; inactive = in between;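 also: Galphao activated as the GDP aluminium fluoride complex binding bead-coupled RGS8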
# Target sequence (P09471 whole entry, looked up): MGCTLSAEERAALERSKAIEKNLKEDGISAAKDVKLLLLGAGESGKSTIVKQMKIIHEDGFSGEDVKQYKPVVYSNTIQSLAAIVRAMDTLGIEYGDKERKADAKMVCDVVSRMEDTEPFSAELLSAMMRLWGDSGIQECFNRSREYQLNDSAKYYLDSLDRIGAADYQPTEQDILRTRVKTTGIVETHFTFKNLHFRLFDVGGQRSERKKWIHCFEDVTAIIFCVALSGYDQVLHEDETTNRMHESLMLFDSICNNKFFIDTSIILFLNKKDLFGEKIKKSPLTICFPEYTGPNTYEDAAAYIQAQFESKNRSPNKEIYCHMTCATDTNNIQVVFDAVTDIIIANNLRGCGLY
# Avidin bead fluor – compound fluoresces at 488/530 nm on avidin beads; compound fluorescence 488/530 nm, flow cytometry; stronger effect = higher value; fluorescence (KMESF) at 10 µM; 0.38% of 220,000 active; AID 1775; in the data active = fluorescence above about 47
# RGS7-Gao – modulates binding of RGS7 to human Galphao | P09471 | Multiplexed bead flow cytometry; actives lie on both sides | AID 1439 | binding response (% of control), % at 10 µM | 0.35% of 220,000 active; in the data active = binding response below about 49% or above about 150%; inconclusive = no clear call, values can overlap the other calls; inactive = in between;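 also: fluorescent Galphao held in activated GDP-AlF4 state binding bead-coupled RGS7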
# RGS16-Gao HTS – modulates binding between human RGS16 and Galphao; O15492+P09471; bead-based flow cytometry RGS16-Galphao binding, fluorescence; actives lie on both sides; binding response (% of control), % at 10 µM; 0.38% of 220,000 active; call rule not given here;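 also: Galphao activated by GDP with aluminum fluoride before binding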
# GSH fluor – GSH bead compound fluorescence profile; AID 1776; fluorescence (KMESF) at 10 µM; GSH beads flow cytometry, compound fluorescence 488/530 nm; stronger effect = higher value; 0.25% of 190,000 active; in the data active = fluorescence above about 89;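 also: glutathione beads carrying GST-tagged Bcl family fusion proteins plus one bare bead set; values are compound well signal with DMSO vehicle wells as background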
# RGS4-Gao reg – modulates binding of RGS4 to human Galphao; P09471; Multiplexed bead flow cytometry; actives lie on both sides; binding response (% of control), % at 10 µM; 0.33% of 220,000 active; in the data active = binding response below about 49% or above about 150%; inactive = in between;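 also: fluorescent Galphao activated with aluminum fluoride binding bead-coupled RGS4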
# Numbers without * were called inactive; ? = inconclusive; nt = not tested or not shown; [ ] = another dose, or the depositor's remark. Most compounds without a hit are left out; they make up all but 1.2% or so of the library.
SMILES,RGS8-Gao reg,Avidin bead fluor,RGS7-Gao,RGS16-Gao HTS,GSH fluor,RGS4-Gao reg
COc1ccc2nc(N/C(N)=N/C(=S)Nc3cccc(C)c3)nc(C)c2c1,nt,nt,nt,nt,17,nt
COCCCNC(=O)CSC1=Nc2ccccc2C2=NC(c3ccccc3)C(=O)N12 (configuration not stated),103,69*,122,108,12,101
COc1cc(OC)c(OC)cc1NC(=O)CC1COc2ccccc2O1 (configuration not stated),102,8,102,105,17,105
CCCCOc1ccc(Cc2cnc(N)nc2N)cc1,99,6,?,100,nt,100
O=C1CN(C(=O)c2ccccc2F)c2ccccc2N1,99,23,101,103,20,100
COC(=O)c1sc2ccccc2c1C(=O)OC,99,61*,118,106,17,103
N=c1c(C(=O)NCc2ccc(F)cc2)cc2c(=O)n3ccccc3nc2n1CC1CCCO1 (configuration not stated),97,90*,106,89,16,94
O=S(=O)(Cc1ccccc1Cl)NCCc1ccccc1,101,9,105,108,15,106
O=C(c1ccc(F)cc1)N1CCN(c2ncccn2)CC1,99,73*,114,100,13,100
O=C(CSc1nc(Cc2ccccc2)nc2ccccc12)c1ccc2c(c1)OCCO2,99,9,102,96,46,98
O=C(Cn1nnc2ccccc2c1=O)NCC1CCC(C(=O)O)CC1 (configuration not stated),100,4,?,97,nt,102
COc1ccccc1NC(=O)Nc1ccnn1C1CCCCC1,96,6,97,102,266*,100
Cc1cc(C(=O)OCC(=O)c2ccc(Br)s2)c(C)o1,91,7,82,86,269*,83
CCCc1nnc(NC(=O)c2ccncc2)s1,91,3,92,-1,239*,83
COc1ccccc1OCC(=O)NNC(=O)c1c(-c2ccccc2Cl)noc1C,96,8,87,97,24,95
CC(=O)Nc1ccc(S(=O)(=O)N2CCN(c3ccccn3)CC2)cc1,96,65*,111,99,25,98
Cc1ccc(NC(=O)Nc2cccs2)cc1,100,12,99,97,31,100
Cc1nn(CC(=O)Nc2cccnc2)c(C)c1[N+](=O)[O-],103,8,103,113,22,99
Cc1ccc(NC(=O)c2ccccc2CCc2ccccc2)c(C)c1,100,56*,122,103,33,102
Cc1cc(C)c(S(=O)(=O)N2CCCOC2CNC(=O)C(=O)NCc2ccncc2)c(C)c1 (configuration not stated),98,3,100,96,10,99
COC(=O)c1ccc(C2C(Oc3ccccc3)C(=O)N2CCc2ccc(F)cc2)cc1 (configuration not stated),100,61*,112,100,17,100
CC(C)CC(NC(=O)c1ccc(Cl)cc1)C(=O)OCC(=O)c1ccc2c(c1)NC(=O)CO2 (configuration not stated),108,4,111,100,239*,110
c1ccc(Cn2c(CSc3nnnn3-c3ccccc3)nc3ccccc32)cc1,97,3,97,26,237*,84
COCCCNC(=S)N1CCN(S(=O)(=O)c2ccc(OC)cc2)CC1,99,7,98,99,19,103
O=C(NC(=S)Nc1cccc(O)c1)c1ccco1,98,5,?,95,nt,98
SMILES,RGS8-Gao reg,Avidin bead fluor,RGS7-Gao,RGS16-Gao HTS,GSH fluor,RGS4-Gao reg
Cc1ccc(NC(=S)N/N=C2/CCCCc3ccccc32)cc1,99,9,?,102,nt,106
CC(C)Nc1cc(C(F)(F)F)nc(-c2ccccn2)n1,95,332*,274*[activator],160,33,153*[activator]
Cn1ccnc1SCC(=O)Nc1cccc2ccccc12,111,7,103,131,11,103
Cn1c(=O)c(Oc2ccc(Cl)cc2)c(O)c2ccccc21,106,3,102,115,10,103
CC(Nc1n[nH]c(=S)[nH]c1=O)C(=O)OCc1ccccc1 (configuration not stated),96,6,102,59,238*,112
COc1ccc(NC(=O)CCC(=O)OC(C(=O)c2ccccc2)c2ccccc2)cc1 (configuration not stated),101,55*,106,101,27,100
O=S1(=O)N=C(N=Nc2c(O)[nH]c3ccccc23)c2ccccc21,17*,2,12*,4.8*,9,12*
C[C@H](N)c1nnc(SCC(N)=O)o1,100,9,?,101,nt,98
O=S1(=O)[C@H]2CC3O[C@]2(C[C@@H]3c2ccc(F)cc2)CN1Cc1ccc(Cl)cc1,95,8,?,92,nt,89
CN1CCCC(OC(=O)c2cc(Cl)ccc2Cl)C1 (configuration not stated),100,7,100,102,258*,97
COc1cccc(C(=O)c2c[nH]c(C(=O)NCc3ccco3)c2)c1,100,5,103,105,39,105
CN(CCOc1ccccc1)S(=O)(=O)c1ccc2oc3ccccc3c2c1,100,60*,118,100,29,108
COc1ccc(C(=O)Nc2ccc(N3CCOCC3)cc2)cc1OC,99,99*,129,103,35,112
N#CCC(=O)Nc1ccccc1C(=O)O,108,7,108,131,264*,110
Cc1ccc(N(CC(=O)NCc2ccco2)C(=O)CCC(=O)Nc2ccccn2)cc1C,98,8,99,104,254*,100
CCOC(=O)c1nn(-c2ccccc2C)c2nc(-c3ccc(Cl)cc3)c(C#N)c(=O)n12,91,5,86,83,14,81
COc1cccc(NC(=O)NCCc2ccc(Cl)cc2)c1,95,10,95,96,19,96
CCN(CC)CCCN(Cc1cc2cc3c(cc2[nH]c1=O)OCCO3)C(=O)Nc1ccccc1,98,54*,106,103,14,102
Cc1csc(NC(=O)c2ccco2)n1,98,5,101,105,17,98
CCCSCCCNC(=O)Cn1cc2c(n1)CCCCC2,56*,3,43*,47,18,49*
CC(C)NC(=O)CCCc1c[nH]c2ccccc12,100,58*,121,105,8,101
